Laboratory results published in PubChem BioAssay.
“And” between values parts separate entries of the source, which are not always exact repeats. Identical values can stand only once. The source made the active and inactive calls. No rule for the calls is given here.

These molecules were tested on Aerobactin synthetase IucA (Klebsiella pneumoniae hvKP1) (assay: IucA enzyme inhibition, primary screen, biochemical, Spectrum library (AID 1346200;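 also: 100% = wells without compound and 0% = wells lacking enzyme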)). Conditions: malachite green pyrophosphate, A620, at 8 µM, hits give low values.

SMILES	activity remaining
O=C(O)/C=C/C=C/c1ccccc1	103% (inactive)
Oc1cc2c(cc1O)C(c1ccccc1)CNCC2 (stereo not given)	88.1% (inactive)
CC1CCC(NC(=O)N(CCCl)N=O)CC1 (stereo not given)	106% (inactive)
COC(=O)c1c(Cl)c(Cl)c(C(=O)OC)c(Cl)c1Cl	110% (inactive)
CC1=C2C(O)C(=O)OC3CC4C(C)(C)C(=O)C=C[C@]4(C)C(CC1)[C@]23C (stereo not given in full)	109% (inactive)
CC(C)CCCC(C)C1CCC2C3CC(=O)[C@H]4C[C@@H](O)CC[C@]4(C)C3CC[C@]12C (stereo not given in full)	121% (inactive)
CC(=O)OCC(=O)[C@@]1(O)CCC2C3CC[C@@H]4C[C@H](O)CC[C@]4(C)C3C(=O)C[C@@]21C (stereo not given in full)	97.5% (inactive)
CC(=O)O[C@H]1CC[C@]2(C)C3=CC(=O)[C@@]4(C)C(C[C@@H]5OC6(OCC(C)CC6Br)[C@@H](C)[C@@H]54)C3CC[C@H]2C1 (stereo not given in full)	117% (inactive)
C[C@]12C=CC(=O)C=C1CCC1C2[C@@H](O)C[C@@]2(C)C1CC[C@]2(O)C(=O)COP(=O)(O)O (stereo not given in full)	117% (inactive)
CO/N=C(/C(=O)N[C@@H]1C(=O)N2C(C(=O)O)=C(CSc3nc(=O)c(O)nn3C)CS[C@H]12)c1csc(N)n1	110% (inactive)
CN1CCc2c(c3ccccc3n2Cc2ccccc2)C1	116% (inactive)
O=C1c2ccccc2C(=O)C1c1ccccc1	121% (inactive)
CC(=O)Oc1c(-c2ccccc2)oc2c(CC=C(C)C)c3c(c(OC(C)=O)c2c1=O)C=CC(C)(C)O3	98.4% (inactive)
COC(=O)c1c(C)cc(OC)cc1O	98.9% (inactive)
NCCCC(O)(P(=O)(O)O)P(=O)(O)O	112% (inactive)
CCCCCCCCCCCC1=C(O)C(=O)C=C(O)C1=O	102% (inactive)
Cc1cc(C)cc(OCC2CNC(=O)O2)c1 (stereo not given)	113% (inactive)
CCOC(=O)CCC(=O)O[C@H]1[C@H](O[C@@H]2[C@@H](C)[C@H](O[C@H]3C[C@@](C)(OC)[C@@H](O)[C@H](C)O3)[C@@H](C)C(=O)O[C@H](CC)[C@@](C)(O)[C@H](O)[C@@H](C)C(=O)[C@H](C)C[C@@]2(C)O)O[C@H](C)C[C@@H]1N(C)C	113% (inactive)
OC1CC2CCCC(C1)N2Cc1ccccc1 (stereo not given)	93.4% (inactive)
Cn1nnnc1SCC1=C(C(=O)O)N2C(=O)C(NC(=O)C(OC=O)c3ccccc3)C2SC1 (stereo not given)	118% (inactive)

SMILES	activity remaining
COC(=O)C(C)c1ccc(C(=O)c2cccs2)cc1 (stereo not given)	103% (inactive)
Nc1nc(N)c2nc(CNc3ccc(C(=O)NC(CCC(=O)O)C(=O)O)cc3)cnc2n1 (stereo not given)	102% (inactive)
O=C(O)c1cc(=O)c(O)c2c(O)c(O)ccc2c1	90.4% (inactive)
CC1(C)C2CC[C@]3(C)C(C(=O)C=C4[C@@H]5C[C@@](C)(C(=O)O)CC[C@]5(C)CC[C@]43C)[C@@]2(C)CC[C@@H]1OC(=O)CCC(=O)O (stereo not given in full)	120% (inactive)
Cc1cccc(CN2CCN(C(c3ccccc3)c3ccc(Cl)cc3)CC2)c1 (stereo not given)	95.5% (inactive)
Oc1cc2c(cc1O)C1c3ccc(O)c(O)c3OCC1(O)C2 (stereo not given)	109% (inactive)
COc1cc2c(cc1OC)C1Cc3ccc(OC)c(OC)c3CN1CC2 (stereo not given)	118% (inactive)
C=C1C2CC[C@@]3(C)[C@H](c4ccoc4)OC(=O)C[C@]13O[C@H]1CC(=O)C(C)(C)[C@H](C(O)C(=O)OC)[C@@]21C (stereo not given in full)	95.2% (inactive)
COc1ccc2c(c1)OCC(Cc1ccc(OC)c(O)c1)C2=O (stereo not given)	115% (inactive)
CC(=O)OC/C=C(C)/C=C/C=C(C)/C=C/C1=C(C)CCCC1(C)C	92.2% (inactive)
O=C(O[C@@H]1Cc2c(O)cc(O)cc2O[C@@H]1c1cc(O)c(O)c(O)c1)c1cc(O)c(O)c(O)c1	113% (inactive)
CC[C@H](/C=C/C(C)C1CCC2C3CCC4=CC(=O)CC[C@]4(C)C3CC[C@]12C)C(C)C (stereo not given in full)	101% (inactive)
O=C1c2ccccc2C(=O)c2c(O)c(O)cc(O)c21	118% (inactive)
COc1ccc2cc([C@H](C)CO)ccc2c1	118% (inactive)
O=C1CCC(N2C(=O)c3ccccc3C2=O)C(=O)N1 (stereo not given)	117% (inactive)
CN(C)CCC(c1ccc(Br)cc1)c1ccccn1 (stereo not given)	123% (inactive) and 96.1% (inactive)
CO[C@H]1/C=C/O[C@@]2(C)Oc3c(C)c(O)c4c(O)c(c5c(nc6cc(C)ccn65)c4c3C2=O)NC(=O)/C(C)=C\C=C\[C@H](C)[C@H](O)[C@@H](C)C(O)[C@@H](C)[C@H](OC(C)=O)[C@@H]1C (stereo not given in full)	110% (inactive)
CCOC(=O)c1c(C)cc(OC)cc1O	110% (inactive)
CC(C1OC(C)(C)C(O)C1O)[C@@H]1CC[C@]2(C)C3=CCC4C(C)(C)C(=O)CC[C@]4(C)C3CC[C@@]12C (stereo not given in full)	111% (inactive)
COc1cc(C(=O)N2CCOCC2)cc(OC)c1OC	111% (inactive)
